# Results filed as inconclusive are left out. Calls of active or inactive are those of the source. Rule for the calls: active = hit-call score of the fitted dose curve at least 0.9, where 1 is the maximum; inconclusive = response in the unintended direction; inactive = score below 0.9.
# Key:
# [1] = biological target: Glucocorticoid receptor (Homo sapiens) (UniProt P04150); assay: NVS_NR_hGR: NovaScreen (NVS) Nuclear Receptor Binding Assay for human Glucocorticoid Receptor (GR) (AID 2283363);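 for AC50: activity is loss of specific radioligand binding signal relative to DMSO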
# Sequence of Glucocorticoid receptor (Homo sapiens) (P04150 whole entry, looked up): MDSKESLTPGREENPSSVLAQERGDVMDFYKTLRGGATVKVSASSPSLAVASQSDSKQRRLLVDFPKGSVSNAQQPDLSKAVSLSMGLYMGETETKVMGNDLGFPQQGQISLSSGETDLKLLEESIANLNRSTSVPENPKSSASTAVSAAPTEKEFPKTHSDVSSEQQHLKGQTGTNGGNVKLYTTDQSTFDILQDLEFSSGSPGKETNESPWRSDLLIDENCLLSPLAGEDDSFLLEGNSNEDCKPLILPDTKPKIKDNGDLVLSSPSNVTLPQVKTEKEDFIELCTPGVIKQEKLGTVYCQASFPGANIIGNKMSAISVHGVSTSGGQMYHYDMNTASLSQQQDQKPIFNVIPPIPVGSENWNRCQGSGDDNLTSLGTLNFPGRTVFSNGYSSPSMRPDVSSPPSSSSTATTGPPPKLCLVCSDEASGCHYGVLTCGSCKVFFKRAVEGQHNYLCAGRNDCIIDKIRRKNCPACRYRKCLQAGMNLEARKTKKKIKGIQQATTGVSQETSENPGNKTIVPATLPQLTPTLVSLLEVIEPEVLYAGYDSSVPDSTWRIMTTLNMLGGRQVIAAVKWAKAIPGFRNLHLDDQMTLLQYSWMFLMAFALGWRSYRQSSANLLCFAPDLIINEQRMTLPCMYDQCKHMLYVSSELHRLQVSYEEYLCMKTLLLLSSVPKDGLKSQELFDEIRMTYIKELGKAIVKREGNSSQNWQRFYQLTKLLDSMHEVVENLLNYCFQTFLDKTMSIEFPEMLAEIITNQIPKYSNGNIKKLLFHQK
# How it was run: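 Filter scintillation readout of tritiated/iodinated radioligand displaced by test chemical; cell-free extracted protein; 16 h. DMSO = negative control/baseline. Duplicate single-point 25 uM screen, then concentration-response on actives.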
# [2] = biological target: rat Androgen Receptor (AR), Ar (gene 24208) (UniProt P15207); assay: NVS_NR_rAR: NovaScreen (NVS) Nuclear Receptor Binding Assay for rat Androgen Receptor (AR) (AID 2283366)
# Sequence of rat Androgen Receptor (AR), Ar (gene 24208) (P15207 whole entry, looked up): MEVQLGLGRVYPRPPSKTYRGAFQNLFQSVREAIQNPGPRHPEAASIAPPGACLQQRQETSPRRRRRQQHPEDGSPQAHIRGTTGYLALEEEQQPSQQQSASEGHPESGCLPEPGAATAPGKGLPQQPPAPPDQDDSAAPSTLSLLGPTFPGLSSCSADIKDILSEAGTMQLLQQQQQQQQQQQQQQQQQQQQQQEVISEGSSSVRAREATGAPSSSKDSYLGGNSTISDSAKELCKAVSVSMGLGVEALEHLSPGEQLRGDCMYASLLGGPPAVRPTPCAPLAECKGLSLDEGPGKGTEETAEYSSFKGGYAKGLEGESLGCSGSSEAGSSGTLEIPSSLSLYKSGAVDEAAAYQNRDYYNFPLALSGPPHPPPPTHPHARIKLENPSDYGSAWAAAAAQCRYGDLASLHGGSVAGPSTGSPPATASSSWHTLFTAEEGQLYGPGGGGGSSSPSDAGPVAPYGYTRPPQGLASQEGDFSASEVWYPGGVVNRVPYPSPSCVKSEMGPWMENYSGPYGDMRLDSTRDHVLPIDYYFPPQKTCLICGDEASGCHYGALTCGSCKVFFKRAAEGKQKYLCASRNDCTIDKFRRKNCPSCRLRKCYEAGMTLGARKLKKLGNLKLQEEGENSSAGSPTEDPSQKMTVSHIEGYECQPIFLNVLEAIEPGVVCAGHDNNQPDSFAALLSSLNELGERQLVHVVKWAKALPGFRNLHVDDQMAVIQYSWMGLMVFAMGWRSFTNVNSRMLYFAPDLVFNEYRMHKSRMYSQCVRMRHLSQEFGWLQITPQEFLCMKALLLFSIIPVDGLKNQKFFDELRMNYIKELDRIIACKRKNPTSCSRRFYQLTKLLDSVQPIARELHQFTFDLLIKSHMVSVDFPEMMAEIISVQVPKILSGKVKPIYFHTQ
# How it was run: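 Actives from a duplicate single-concentration (25 uM) primary run went on to concentration series. Displacement of radioligand was counted by filtration and scintillation, 18 h post-dose, using prostate extracts from testosterone-pretreated rats, with DMSO as baseline.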
# [3] = system: guinea pig Dopamine Transporter (DAT), gene 100714898; assay: NVS_TR_gDAT: NovaScreen (NVS) Transporter Assay for guinea pig Dopamine Transporter (DAT) (AID 2283369);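 note: active compounds lower bound radioligand signal relative to DMSO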
# How it was run: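 Scintillation counts of filter-retained radioligand report binding to guinea pig striatal membranes after 2 h. Activity scored as signal loss relative to DMSO, first at 25 uM in duplicate, then in concentration series to 50 uM.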
# [4] = biological target: Peroxisome proliferator-activated receptor gamma (Homo sapiens) (UniProt P37231); assay: NVS_NR_hPPARg: NovaScreen (NVS) Nuclear Receptor Binding Assay for human Peroxisome Proliferator-activated Receptor gamma (PPARg) (AID 2283370)
# Sequence of Peroxisome proliferator-activated receptor gamma (Homo sapiens) (P37231 whole entry, looked up): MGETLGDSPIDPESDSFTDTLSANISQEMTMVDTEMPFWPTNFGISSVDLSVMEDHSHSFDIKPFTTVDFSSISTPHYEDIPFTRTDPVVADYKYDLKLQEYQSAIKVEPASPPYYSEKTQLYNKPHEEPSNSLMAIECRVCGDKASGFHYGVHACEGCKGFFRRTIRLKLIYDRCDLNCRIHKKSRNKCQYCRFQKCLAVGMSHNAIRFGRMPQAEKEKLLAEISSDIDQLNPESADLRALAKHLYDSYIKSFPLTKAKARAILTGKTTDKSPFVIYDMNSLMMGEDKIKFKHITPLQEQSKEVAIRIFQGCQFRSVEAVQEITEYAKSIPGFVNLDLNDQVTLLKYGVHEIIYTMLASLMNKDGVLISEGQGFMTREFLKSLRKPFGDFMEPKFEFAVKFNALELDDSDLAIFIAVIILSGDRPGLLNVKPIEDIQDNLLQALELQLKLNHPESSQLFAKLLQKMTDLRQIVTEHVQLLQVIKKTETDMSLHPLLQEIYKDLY
# How it was run: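 Chemicals were tested first in duplicate at 25 uM, then in concentration series if active. Binding to cell-free PPARg protein was measured by fluorescence polarization after 2 h, with loss of signal scored against DMSO.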
# [5] = biological target: human Dopamine Transporter (DAT), SLC6A3 (gene 6531) (UniProt Q01959); assay: NVS_TR_hDAT: NovaScreen (NVS) Transporter Assay for human Dopamine Transporter (DAT) (AID 2283374);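 note: activity means loss of bound radioligand signal relative to DMSO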
# Sequence of human Dopamine Transporter (DAT), SLC6A3 (gene 6531) (Q01959 whole entry, looked up): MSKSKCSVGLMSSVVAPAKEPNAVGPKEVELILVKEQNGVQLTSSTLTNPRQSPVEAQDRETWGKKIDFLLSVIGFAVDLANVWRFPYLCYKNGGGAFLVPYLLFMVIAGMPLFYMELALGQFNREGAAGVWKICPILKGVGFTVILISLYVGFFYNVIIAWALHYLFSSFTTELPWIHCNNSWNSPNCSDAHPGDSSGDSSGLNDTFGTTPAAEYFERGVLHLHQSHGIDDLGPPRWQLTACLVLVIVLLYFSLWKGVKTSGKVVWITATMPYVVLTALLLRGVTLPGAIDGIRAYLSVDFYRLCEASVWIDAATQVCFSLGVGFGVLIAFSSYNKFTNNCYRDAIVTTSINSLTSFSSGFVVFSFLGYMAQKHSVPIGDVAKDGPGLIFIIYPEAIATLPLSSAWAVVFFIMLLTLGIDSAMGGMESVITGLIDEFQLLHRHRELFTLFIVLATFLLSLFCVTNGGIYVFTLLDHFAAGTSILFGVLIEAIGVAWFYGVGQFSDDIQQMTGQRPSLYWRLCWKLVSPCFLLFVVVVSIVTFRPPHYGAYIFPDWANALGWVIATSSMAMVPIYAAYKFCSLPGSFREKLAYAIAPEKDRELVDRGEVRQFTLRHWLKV
# How it was run: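 hDAT membranes + tritiated/iodinated radioligand, competitive displacement; 1 h; filter scintillation readout. Single conc 25 uM (duplicate), then conc-response for actives. DMSO = negative control.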
# [6] = biological target: Nuclear receptor subfamily 1 group I member 2 (Homo sapiens) (UniProt O75469); assay: NVS_NR_hPXR: NovaScreen (NVS) Nuclear Receptor Binding Assay for human Pregnane X Receptor (PXR) (AID 2283365);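 note: a drop in FRET signal versus DMSO baseline means the compound binds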
# Sequence of Nuclear receptor subfamily 1 group I member 2 (Homo sapiens) (O75469 whole entry, looked up): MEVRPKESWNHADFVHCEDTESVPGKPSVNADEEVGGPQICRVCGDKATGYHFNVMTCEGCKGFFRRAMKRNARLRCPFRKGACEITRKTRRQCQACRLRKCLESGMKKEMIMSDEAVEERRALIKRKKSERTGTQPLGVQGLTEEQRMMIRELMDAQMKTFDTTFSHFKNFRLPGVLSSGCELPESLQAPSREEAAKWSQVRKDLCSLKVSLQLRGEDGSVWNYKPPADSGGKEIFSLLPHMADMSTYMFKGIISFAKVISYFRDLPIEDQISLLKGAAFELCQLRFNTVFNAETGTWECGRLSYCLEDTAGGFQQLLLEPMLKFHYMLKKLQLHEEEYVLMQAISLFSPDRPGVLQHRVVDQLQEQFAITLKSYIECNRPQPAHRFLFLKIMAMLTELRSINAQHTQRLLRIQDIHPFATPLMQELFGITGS
# How it was run: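 Human PXR protein, cell-free; compound added, incubated 2 h, TR-FRET read. Signal decrease vs DMSO = binding. Screened 25 uM duplicate, actives re-run as dilution series.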
# [7] = biological target: guinea pig Sigma Receptor, Non-selective Binding, SIGMAR1 (gene 100135589) (UniProt Q60492); assay: NVS_OR_gSIGMA_NonSelective: NovaScreen (NVS) Nuclear Receptor Binding Assay for guinea pig Sigma Receptor, Non-selective Binding (AID 2283367)
# Sequence of guinea pig Sigma Receptor, Non-selective Binding, SIGMAR1 (gene 100135589) (Q60492 whole entry, looked up): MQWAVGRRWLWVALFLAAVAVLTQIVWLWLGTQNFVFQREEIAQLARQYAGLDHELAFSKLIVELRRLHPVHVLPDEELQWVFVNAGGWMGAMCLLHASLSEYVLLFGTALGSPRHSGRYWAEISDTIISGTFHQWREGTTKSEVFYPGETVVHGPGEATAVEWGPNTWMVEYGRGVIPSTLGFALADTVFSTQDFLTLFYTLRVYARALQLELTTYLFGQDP
# How it was run: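 Membranes from guinea pig brain incubated with radioligand and test chemical for 1 h, then filtered and scintillation-counted. Duplicate primary testing at 25 uM, with concentration-series follow-up for actives.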
# [8] = biological target: human Serotonin Transporter (SERT), SLC6A4 (gene 6532) (UniProt P31645); assay: NVS_TR_hSERT: NovaScreen (NVS) Transporter Assay for human Serotonin Transporter (SERT) (AID 2283372)
# Sequence of human Serotonin Transporter (SERT), SLC6A4 (gene 6532) (P31645 whole entry, looked up): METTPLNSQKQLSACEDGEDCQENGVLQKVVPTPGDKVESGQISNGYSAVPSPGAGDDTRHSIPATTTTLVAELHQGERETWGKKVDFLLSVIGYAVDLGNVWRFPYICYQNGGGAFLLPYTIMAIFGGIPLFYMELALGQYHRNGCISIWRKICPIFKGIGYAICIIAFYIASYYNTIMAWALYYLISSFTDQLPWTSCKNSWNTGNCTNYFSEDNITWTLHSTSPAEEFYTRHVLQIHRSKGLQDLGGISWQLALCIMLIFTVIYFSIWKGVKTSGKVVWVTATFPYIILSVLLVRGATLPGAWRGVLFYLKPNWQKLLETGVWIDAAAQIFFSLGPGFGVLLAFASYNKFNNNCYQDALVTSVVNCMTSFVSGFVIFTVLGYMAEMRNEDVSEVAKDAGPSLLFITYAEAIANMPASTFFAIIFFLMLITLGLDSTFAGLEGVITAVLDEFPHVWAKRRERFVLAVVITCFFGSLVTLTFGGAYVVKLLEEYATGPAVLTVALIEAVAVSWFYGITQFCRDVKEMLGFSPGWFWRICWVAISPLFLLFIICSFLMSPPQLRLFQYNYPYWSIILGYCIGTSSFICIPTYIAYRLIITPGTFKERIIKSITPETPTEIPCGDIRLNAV
# How it was run: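 Human platelet membrane preparation; displacement of radioligand from serotonin transporter measured after 1 h by filtration and scintillation counting. Single 25 uM duplicate screen, then concentration series for actives, with DMSO as negative baseline.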
# [9] = biological target: human Adenosine Transporter (Adot), SLC29A1 (gene 2030) (UniProt Q99808); assay: NVS_TR_hAdoT: NovaScreen (NVS) Transporter Assay for human Adenosine Transporter (Adot) (AID 2283368)
# Sequence of human Adenosine Transporter (Adot), SLC29A1 (gene 2030) (Q99808 whole entry, looked up): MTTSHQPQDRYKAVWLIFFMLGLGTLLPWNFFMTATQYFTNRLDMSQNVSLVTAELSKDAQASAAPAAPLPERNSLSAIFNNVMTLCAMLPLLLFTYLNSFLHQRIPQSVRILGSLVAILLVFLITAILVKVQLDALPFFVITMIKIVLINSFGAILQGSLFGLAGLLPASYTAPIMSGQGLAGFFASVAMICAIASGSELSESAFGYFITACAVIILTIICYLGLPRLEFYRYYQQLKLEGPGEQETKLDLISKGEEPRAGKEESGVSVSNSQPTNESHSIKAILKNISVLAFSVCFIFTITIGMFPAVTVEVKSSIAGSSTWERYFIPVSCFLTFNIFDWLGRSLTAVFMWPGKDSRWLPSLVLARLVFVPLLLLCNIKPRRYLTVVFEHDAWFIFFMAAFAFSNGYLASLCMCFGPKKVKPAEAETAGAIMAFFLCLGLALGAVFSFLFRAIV
# How it was run: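 Binding displacement on U937 extracted protein, read 1 h post-dose by filtration and scintillation counting. Primary duplicate test at 25 uM, then singleton concentration series with 50 uM top; DMSO baseline.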
# [10] = system: rat Norepinephrine Transporter (NET), gene 83511; assay: NVS_TR_rNET: NovaScreen (NVS) Transporter Assay for rat Norepinephrine Transporter (NET) (AID 2283373)
# How it was run: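 Competitive radioligand displacement at the rat NET using forebrain membrane preparations, 1 h incubation, filter-based scintillation readout. Primary testing in duplicate at a single 25 uM concentration; confirmed actives retested across concentrations.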
compound,measurement,setting,value
C=C(C)[C@H]1Cc2c(ccc3c2O[C@@H]2COc4cc(OC)c(OC)cc4[C@@H]2C3=O)O1,AC50,[1],0.425 µM (active)
same,outcome,[2],inactive
same,outcome,[3],inactive
same,outcome,[4],inactive
same,outcome,[5],inactive
CCC(CC)Nc1c([N+](=O)[O-])cc(C)c(C)c1[N+](=O)[O-],outcome,[1],inactive
same,outcome,[4],inactive
CNc1cnn(-c2cccc(C(F)(F)F)c2)c(=O)c1Cl,outcome,[1],inactive
same,outcome,[4],inactive
CC(C)N(C(=O)SCC(Cl)=C(Cl)Cl)C(C)C,outcome,[1],inactive
same,outcome,[6],inactive
same,AC50,[5],7.84 µM (active)
CCCCN(CC)c1c([N+](=O)[O-])cc(C(F)(F)F)cc1[N+](=O)[O-],outcome,[1],inactive
same,outcome,[4],inactive
C#CC(C)(C)NC(=O)c1cc(Cl)cc(Cl)c1,outcome,[1],inactive
same,AC50,[7],1.94 µM (active)
O=C(O)c1cc(Oc2ccc(C(F)(F)F)cc2Cl)ccc1[N+](=O)[O-],AC50,[4],9.58 µM (active)
O=[N+]([O-])c1cc(C(F)(F)F)c(Cl)c([N+](=O)[O-])c1Nc1ncc(C(F)(F)F)cc1Cl,AC50,[4],0.319 µM (active)
same,outcome,[5],inactive
CCc1cccc(CC)c1N(COC)C(=O)CCl,AC50,[4],21.2 µM (active)
S=C1NCCN1,outcome,[7],inactive
CCC(=NOC/C=C/Cl)C1=C(O)CC(C2CCOCC2)CC1=O (configuration not stated),outcome,[4],inactive
C[N+]1(C)CCCCC1,outcome,[8],inactive
CC(C)[C@H](C(=O)O[C@H](C#N)c1cccc(Oc2ccccc2)c1)c1ccc(Cl)cc1,outcome,[4],inactive
same,AC50,[5],16.2 µM (active)
CCOP(=S)(OCC)OC(Cl)C(Cl)(Cl)Cl (configuration not stated),outcome,[4],inactive
CCOP(=O)(OCC)Oc1cc(C)nc(C(C)C)n1,outcome,[4],inactive
Nc1c(Cl)cc([N+](=O)[O-])cc1Cl,outcome,[3],inactive
same,outcome,[4],inactive
same,outcome,[8],inactive
same,AC50,[5],25 µM (active)
CCOP(=O)(NC(C)C)Oc1ccc(SC)c(C)c1 (configuration not stated),outcome,[4],inactive
CC(C)=CC1C(C(=O)OCN2C(=O)C3=C(CCCC3)C2=O)C1(C)C (configuration not stated),AC50,[9],25 µM (active)
same,outcome,[3],inactive
same,outcome,[8],inactive
same,outcome,[5],inactive
CSc1nnc(C(C)(C)C)c(=O)n1N,outcome,[5],inactive
CCc1cccc(C)c1N(C(=O)CCl)C(C)COC (configuration not stated),outcome,[7],inactive
same,outcome,[4],inactive
C#CCC1=C(C)C(OC(=O)C2C(C=C(C)C)C2(C)C)CC1=O (configuration not stated),AC50,[3],9.21 µM (active)
same,AC50,[5],12 µM (active)
CCCCOC(=O)[C@@H](C)Oc1ccc(Oc2ccc(C#N)cc2F)cc1,outcome,[5],inactive
CC1(C(=O)Nc2ccc(O)c(Cl)c2Cl)CCCCC1,AC50,[3],3.33 µM (active)
same,AC50,[5],4.68 µM (active)
CCC(=O)Nc1ccc(Cl)c(Cl)c1,AC50,[7],9.51 µM (active)
same,AC50,[10],4.96 µM (active)
same,AC50,[5],6.22 µM (active)
